Screening data (PubChem)
Giardia killer – Small Molecules that selectively kill Giardia lamblia: qHTS; AID 540267, 2011; Giardia lamblia trophozoite viability; activity change, % at 7.66 µM, hits read low; 0.15% of 340,000 active; in the data active = activity change below about -80%; inconclusive = between about -30% and that limit;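 note: parasites exposed to compound for two days anaerobically before the ATP read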
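Viability, read as ATP luminescence: trophozoites at 100 cells/well, compound added, 48 hrs anaerobic at 37 deg C, then 15-30 min room-temperature development before reading.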
IL-1B inflam inh – qHTS for Inhibitors of Inflammasome Signaling: IL-1-beta AlphaLISA Primary Screen; THP-1 LPS/ATP IL-1B secretion, AlphaLISA, 16 h; stronger effect = lower value; activity change, % at 57.5 µM; 4.7% of 360,000 active; AID 743279, 2014; in the data active = activity change below about -50%; inconclusive = mostly about -30% to -49%
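Secreted IL-1B measured by AlphaLISA bead assay after 16 h compound exposure of THP-1 cells; compounds (final up to 57.5 uM) added 1 h before LPS (250 ng/mL) and ATP (1.25 mM) stimulation; lower signal means less secretion.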
ELG1 DNA repair – qHTS screen for small molecules that inhibit ELG1-dependent DNA repair in human embryonic kidney (HEK293T) cells expressing luciferase-tagged ELG1; HEK293T ELG1-luciferase reporter, luminescence, 16 h; DNA damage induced by 5-fluorouridine; Potency, µM (doses to about 46.1 µM), for inactives: top-dose activity change, negative = inhibition, usual class: inhibitors; 2.3% of 330,000 active; note: potency is the fitted concentration of half-maximal effect; nearly all actives have a fitted effect of over 55% in size
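Reporter activity after DNA damage by 5-fluorouridine is monitored. Compound-treated cells incubate 16 hr at 37 °C, then ONE-Glo is added for 30 min before luminescence reading.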
DT40 TDP1 no CPT – qHTS for Inhibitors of human tyrosyl-DNA phosphodiesterase 1 (TDP1): qHTS in cells in absence of CPT; DT40 Tdp1-/- hTDP1 cells, no CPT, ATP luminescence, 48 h; Potency, µM (highest dose often 46.2 µM), without a hit: at the highest dose activity change, negative = growth inhibition, usual class: inhibitors; 15% of 420,000 active; AID 686978, 2013; note: potency is the fitted concentration of half-maximal effect; nearly all actives have a fitted effect of over 55% in size
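Camptothecin absent (DMSO only). Human TDP1-complemented DT40 knockout cells, 400 cells/well, 37 °C for minimum 48 hr; ATP measured via CellTiter-Glo, 30 min dark incubation, luminescence.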
TDP1 block – qHTS Assay for Inhibitors of Tyrosyl-DNA Phosphodiesterase (TDP1); Tyrosyl-DNA phosphodiesterase 1 (Homo sapiens), Q9NUW8; Potency, µM (doses to about 130 µM), for inactives: top-dose activity change, negative = inhibition, most hits filed as inhibitors; 0.28% of 350,000 active; recombinant TDP1, AlphaScreen DNA substrate cleavage; note: potency is the fitted concentration of half-maximal effect; nearly all actives have a fitted effect of over 40% in size
Target sequence (Q9NUW8 whole entry, looked up): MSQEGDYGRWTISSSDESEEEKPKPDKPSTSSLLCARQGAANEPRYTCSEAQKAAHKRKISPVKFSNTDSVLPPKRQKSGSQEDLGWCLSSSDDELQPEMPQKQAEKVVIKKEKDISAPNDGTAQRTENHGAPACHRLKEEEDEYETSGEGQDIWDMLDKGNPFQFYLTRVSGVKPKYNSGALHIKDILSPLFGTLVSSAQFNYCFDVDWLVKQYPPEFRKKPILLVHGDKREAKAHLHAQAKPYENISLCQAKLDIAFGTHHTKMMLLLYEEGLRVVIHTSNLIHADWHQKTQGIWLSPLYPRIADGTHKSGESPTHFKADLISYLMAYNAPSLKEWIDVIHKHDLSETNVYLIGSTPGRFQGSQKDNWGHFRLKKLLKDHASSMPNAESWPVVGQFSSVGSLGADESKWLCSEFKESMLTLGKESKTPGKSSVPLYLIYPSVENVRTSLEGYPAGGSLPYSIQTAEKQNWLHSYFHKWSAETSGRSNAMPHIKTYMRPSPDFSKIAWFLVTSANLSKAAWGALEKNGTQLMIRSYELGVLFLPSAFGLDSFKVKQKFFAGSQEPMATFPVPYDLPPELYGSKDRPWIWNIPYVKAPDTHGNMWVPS
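Tdp1 1 nM final; 15 min RT w/ cpd; substrate 15 nM, 5 min; beads 10 ug/ml, 10 min; AlphaScreen read. Neg ctrl: no enzyme.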
DT40 TDP1 CPT – qHTS for Inhibitors of human tyrosyl-DNA phosphodiesterase 1 (TDP1): qHTS in cells in presence of CPT. chicken DT40 Tdp1-/-;hTDP1 cells + 20 nM CPT, ATP luminescence, 48 h. Potency, µM (top dose mostly 46.2 µM), without a hit: at the highest dose activity change, negative = growth inhibition, usual class: inhibitors. 12% of 420,000 active; note: potency is the fitted concentration of half-maximal effect; nearly all actives have a fitted effect of over 55% in size
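Chicken DT40 Tdp1-/- cells stably complemented with human TDP1 were seeded at 400 cells/well in medium containing 20 nM camptothecin, exposed to pin-transferred compounds, and grown at 37 °C for at least 48 hr. Viability was read as ATP luminescence.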
Active calls of the source: *; ? = inconclusive; / = no result given; [ ] = remark or other dose. This is a sample that favours compounds with a hit; in the whole collection about 19% have one here. Unless noted, calls come from the whole dose curve; as a rule, active = well fitted curve in the direction sought with a large enough effect; inconclusive = small, poorly fitted or top-dose-only effect, or another doubt; inactive = no such curve, though single readings can be large; an effect the other way counts as inactive or inconclusive. % is set by controls: 0 for no effect and ±100 for the full control effect.

SMILES	Giardia killer	IL-1B inflam inh	ELG1 DNA repair	DT40 TDP1 no CPT	TDP1 block	DT40 TDP1 CPT
Cc1ccccc1NC(=O)c1ccc(CN2CCC(Cc3ccccc3)CC2)cc1	24.1	-82.8*	-14.2%	20.6µM*	1.0%	?
O=C1NCCOC(=O)[C@H](Cc2ccc(F)cc2)C/C=C\C[C@@H]1CC(=O)N(CCO)Cc1ccccc1	-12.6	5.1	?	11.6µM*	-0.3%	13µM*
CSc1ncnc2c1ncn2CCCNC1CCN(Cc2ccccc2)CC1	/	?	/	23.1µM*	/	?
Cc1cc(C)n2nnnc2n1	12.3	36.7	0.0%	7.9%	/	1.5%
Clc1ccccc1Nc1ncnc2c1nc1n2CCCCC1	/	/	/	?	-3.7%	8.2µM*
Cc1cc(C)cc(NC(=O)CSc2oc(-c3cccs3)nc2S(=O)(=O)c2ccccc2)c1	/	/	/	5.8µM*	2.9%	20.6µM*
O=C(NCCc1ccccc1)C1CCCN1C(=O)Nc1ccccc1 (stereo not drawn)	-22.8	1.4	6.5%	1.7%	7.1%	6.9%
Cc1ccc(CN2CCSc3ccc(C(=O)NC4CCN(Cc5ccccc5)CC4)cc32)cc1	-7.1	-81.8*	-11.5%	8.2µM*	8.6%	7.31µM*
CC(C)CC1NC(=O)N(CC(=O)Nc2ccc(OC(F)F)cc2)C1=O (stereo not drawn)	-6.7	-18.4	6.3%	?	-10.0%	14.6%
c1ccc2c(CCc3ccncc3)cccc2c1	16.2	-88.1*	/	-16.3%	/	-16.0%
COc1ccccc1C(=O)COC(=O)C(NC(=O)Cc1ccccc1)C(C)C (stereo not drawn)	2.3	18.7	8.3%	?	-2.1%	?
COc1ccc(C(=O)Nc2ccc(-c3nc4ccccc4s3)c(Cl)c2)cc1Cl	/	/	/	-13.4%	-4.2%	-21.9%
CC(C)N(C(=O)CSc1nc2ccccc2n1Cc1ccccc1F)C(C)C	-13.3	-10.2	?	16.4µM*	2.2%[56.1 µM]	16.4µM*
O=C(N/N=C/c1ccc(Br)cc1)c1ccccc1-n1cccc1	4.0	32.1	-15.9%	16.4µM*	7.6%	?
Cc1csc(NC(=O)CSc2ncc(-c3ccccc3)[nH]2)n1	2.7	27.0	19.6%	-22.7%	5.7%	4.3%
C=C1CCN([C@@H](C)C(=O)NCc2cc(OC)c(OC)c(OC)c2)S(=O)(=O)c2ccccc21	7.5	3.4	-1.3%	?	/	?
COc1ccccc1CNC(=O)Cn1c(=O)oc2cc(S(=O)(=O)N3CCCC3)ccc21	3.2	0.6	-10.9%	29.1µM*	2.5%	13µM*
CCOc1ccccc1CN(CCc1ccc2c(c1)OCO2)Cc1cc(OC)c(OC)cc1OC	/	/	/	4.11µM*	/	6.51µM*
CCc1ccc(NC(=O)C2CCC(CNS(=O)(=O)c3ccc4c(c3)C(C)(C)C(=O)N4C)CC2)cc1 (stereo not drawn)	/	/	/	6.2%	0.0%	-1.9%
CCCCC/C=C\C/C=C\C/C=C\C/C=C\CCCC(=O)O[C@H](COCCCCCCCCCCCCCCCC)COP(=O)([O-])OCC[N+](C)(C)C	/	/	/	9.1%[4.12 µM]	7.3%	7.5%[4.12 µM]
Cc1nc(-c2cccc(NS(=O)(=O)c3ccccc3)c2)cs1	-7.7	10.6	24.8%	-25.0%	2.0%	?
COC(=O)N/N=C/c1cn(CCOc2cccc(OC)c2)c2ccccc12	11.9	-7.7	-13.8%	20.6µM*	/	?
COc1ccc(N2CCC(CNC(=O)Nc3cccc(OC)c3)C2)cc1 (stereo not drawn)	-6.7	-2.5	-24.2%	?	11.8%	?
Nc1ccc(Nc2ccccc2N)cc1	21.7	6.1	18.3%	10.3µM*	7.8%	5.17µM*
C#C[C@]1(OC(C)=O)CC[C@H]2[C@@H]3CCC4=C/C(=N/O)CC[C@@H]4[C@H]3CC[C@@]21CC	/	/	/	18.8µM*	/	?
SMILES	Giardia killer	IL-1B inflam inh	ELG1 DNA repair	DT40 TDP1 no CPT	TDP1 block	DT40 TDP1 CPT
O=C(NC1CCN(Cc2ccccc2)C1)c1cnn(-c2ncc3c(n2)-c2ccccc2CC3)c1C1CC1 (stereo not drawn)	/	/	/	-17.4%	/	6.5%[9.04 µM]
O=C(CSc1ncc(CO)n1Cc1ccccc1)Nc1nc2ccccc2s1	/	/	/	16.4µM*	7.7%	20.6µM*
C=CCn1c(O)c(C2=c3ccccc3=NC2=O)s/c1=N/c1nccs1	-14.8	14.6	1.8%	?	2.6%	?
O=c1cc(-c2ccccc2)nc2c(Cl)cc(Cl)cn12	/	19.1	/	?	/	-5.5%
Cc1ccc(CNC(=O)c2cnn3c(C)c(Cc4c(F)cccc4Cl)c(C)nc23)cc1	/	/	/	?	2.6%	14.6µM*
CCn1c(CN2CCN(c3cccc(Cl)c3)CC2)nc2c1c(=O)[nH]c(=O)n2C	/	/	/	18.4µM*	6.4%	?
COC(=O)c1cc(-c2cc(OC)ccc2OC)nc2c1c(=O)n(C)c(=O)n2Cc1ccccc1	2.7	12.8	9.2µM*	18.4µM*	/	16.4µM*
CCCCN([C@H](CO)C(C)C)S(=O)(=O)c1ccccc1Br	-4.5	-0.4	-8.7%	20.6µM*	0.7%[56.1 µM]	?
CCC(=O)N1CCc2cc(Br)cc(S(=O)(=O)CCC(=O)N3CCN(c4cccc(C(F)(F)F)c4)CC3)c21	/	/	/	?	0.0%	?
CCC(=O)Nc1cccc(C(=O)/C=C/c2cc(Br)ccc2OC)c1	-18.8	-104.5*	?	4.11µM*	6.8%	2.91µM*
CC(NC(=O)c1cc(F)ccc1F)c1nnc2n1CCN(Cc1ccco1)CC2 (stereo not drawn)	/	/	/	16.9%	/	20.2%
O=C(NCCc1csc(-c2cccc(F)c2)n1)c1ccc(Br)o1	/	/	/	?	-5.3%	?
CCc1noc(-c2ccc(N(C)Cc3ccc(OC)cc3)c([N+](=O)[O-])c2)n1	/	/	/	5.8µM*	14.3%	6.51µM*
Cc1cc(C)c(S(=O)(=O)Nc2nnc(CC(C)C)s2)c(C)c1	8.1	0.1	9.2%	-2.5%	/	-11.1%
COc1ccc(CNC(=O)C2CCN(S(=O)(=O)c3ccc(N4CCCC4=O)cc3)CC2)cc1	/	-3.7	/	11.6µM*	/	25.9µM*
